Data taken from PubChem BioAssay (NCATS).
“And” between values parts separate entries of the source, which are not always exact repeats. Equal entries are not always repeated. Results filed as inconclusive are left out. A call without a number means that no potency is given here. Values without a mark were called inactive. The source made the active and inactive calls. Unless noted, calls come from the whole dose curve; as a rule, active = well fitted curve in the direction sought with a large enough effect; inconclusive = small, poorly fitted or top-dose-only effect, or another doubt; inactive = no such curve, though single readings can be large; an effect the other way counts as inactive or inconclusive.

What was measured:
[1] = qHTS for Inhibitors of Plasmodium falciparum (DD2) proliferation (AID 504314); note: potency is the fitted concentration of half-maximal effect;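 for activity, negative = inhibition: parasite DNA measured by SYBR Green fluorescence after red cell lysis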
In short: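 P. falciparum Dd2 is grown in erythrocytes with test compound for 72 h at 37C under 5% CO2. Growth is scored by SYBR Green I fluorescence after detergent lysis, relative to artemisinin (0.29 uM) and DMSO controls.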

[2] = qHTS for Inhibitors of Plasmodium falciparum (GB4) proliferation (AID 504315); note: nearly all actives have a fitted effect of over 50% in size; note: potency is the fitted concentration of half-maximal effect
In short: (§1)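 Parasite growth measured as SYBR Green DNA fluorescence (ex 485, em 535 nm) after overnight lysis following 72 h culture at 37 °C, 0.3% parasitemia, 2.5% hematocrit. Values normalized against DMSO and 0.29 uM artemisinin controls, with plate-stack correction.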

[3] = qHTS for Inhibitors of Plasmodium falciparum (7G8) proliferation (AID 504316); note: nearly all actives have a fitted effect of over 65% in size; note: potency is the fitted concentration of half-maximal effect
In short: as §1

[4] = qHTS for Inhibitors of Plasmodium falciparum (HB3) proliferation (AID 504318); note: nearly all actives have a fitted effect of over 60% in size; note: potency is the fitted concentration of half-maximal effect
In short: as §1

[5] = target: Atrial natriuretic peptide receptor 1 (Homo sapiens) (UniProt P16066); assay: Natriuretic polypeptide receptor (hNpr1) antagonism - Pilot CMLD screen (AID 1347052; calls by dose curve;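 note: HEK293 cells with hNpr1 stimulated by hNppA peptide at 0.1 nM; cGMP level read as GloSensor luciferase luminescence after agonist stimulation; series mostly up to about 9.2 µM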)
Atrial natriuretic peptide receptor 1 (Homo sapiens), sequence (P16066 whole entry, looked up): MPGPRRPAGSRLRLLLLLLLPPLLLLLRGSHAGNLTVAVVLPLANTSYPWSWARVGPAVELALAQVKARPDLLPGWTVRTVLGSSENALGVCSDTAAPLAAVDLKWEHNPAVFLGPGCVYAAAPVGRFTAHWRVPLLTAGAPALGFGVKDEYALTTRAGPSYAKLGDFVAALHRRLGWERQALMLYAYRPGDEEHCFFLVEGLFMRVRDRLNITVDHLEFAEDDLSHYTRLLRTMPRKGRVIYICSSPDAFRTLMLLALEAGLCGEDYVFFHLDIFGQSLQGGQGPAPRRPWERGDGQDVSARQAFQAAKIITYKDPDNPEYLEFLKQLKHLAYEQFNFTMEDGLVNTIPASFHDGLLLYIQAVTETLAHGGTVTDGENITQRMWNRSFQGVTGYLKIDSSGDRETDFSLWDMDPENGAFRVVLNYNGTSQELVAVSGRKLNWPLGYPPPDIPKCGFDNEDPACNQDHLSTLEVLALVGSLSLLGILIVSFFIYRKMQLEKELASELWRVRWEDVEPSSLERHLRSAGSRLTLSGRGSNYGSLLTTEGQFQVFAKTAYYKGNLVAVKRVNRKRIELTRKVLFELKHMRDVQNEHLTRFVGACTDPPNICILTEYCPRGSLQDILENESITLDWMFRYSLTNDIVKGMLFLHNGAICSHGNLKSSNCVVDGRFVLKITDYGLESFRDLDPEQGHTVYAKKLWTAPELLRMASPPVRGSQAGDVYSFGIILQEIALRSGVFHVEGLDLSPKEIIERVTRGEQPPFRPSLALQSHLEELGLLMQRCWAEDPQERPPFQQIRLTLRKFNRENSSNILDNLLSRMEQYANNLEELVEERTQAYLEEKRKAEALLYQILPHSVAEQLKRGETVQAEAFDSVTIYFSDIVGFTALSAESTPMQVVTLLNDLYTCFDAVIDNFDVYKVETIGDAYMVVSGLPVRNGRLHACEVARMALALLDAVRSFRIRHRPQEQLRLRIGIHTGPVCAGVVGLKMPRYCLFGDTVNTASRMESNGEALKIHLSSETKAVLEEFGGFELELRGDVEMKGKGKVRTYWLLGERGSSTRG

Cc1noc(C)c1S(=O)(=O)N1CCc2nc(-c3ccccc3)c3c(c2C1)CO[C@@H](C)C3
activity, negative = inhibition [1]: 2% [at 1.12 µM]
Potency [2]: inactive
Potency [3]: inactive
Potency [4]: inactive
Potency [5]: inactive

CCCCc1nc2c(c3c1C[C@H](C)OC3)CN(C(=O)c1cccnc1)CC2
Potency [1]: inactive
Potency [2]: inactive
Potency [3]: inactive
Potency [4]: inactive
Potency [5]: inactive

COc1ccc2c(c1)C(=O)[C@@H](OC(=O)NS(=O)(=O)c1ccc(F)cc1)[C@H](c1ccc(OC)c(Br)c1)O2
Potency [1]: inactive
Potency [2]: inactive
Potency [3]: inactive
Potency [4]: inactive
Potency [5]: inactive

CC(C)(C)Nc1oc(-c2ccccc2)nc1-c1ccc(C(F)(F)F)cc1
Potency [1]: inactive
Potency [2]: inactive
Potency [3]: inactive
Potency [4]: inactive
Potency [5]: inactive

COCCN1C(=O)N[C@@H](CCc2ccccc2)[C@@H](C(=O)OC)[C@H]1C
Potency [1]: inactive
Potency [2]: inactive
Potency [3]: inactive
Potency [4]: inactive
Potency [5]: inactive

CC(=O)OC[C@H]1O[C@H](C#Cc2ccccc2Cl)C=C[C@H]1OC(C)=O
Potency [1]: inactive
Potency [2]: inactive
Potency [3]: inactive
Potency [4]: inactive
Potency [5]: inactive

COCCN1C(=O)N[C@@H](CCc2ccccc2)[C@H](C(C)=O)[C@H]1C
Potency [1]: inactive
Potency [2]: inactive
Potency [3]: inactive
Potency [4]: inactive
Potency [5]: inactive

COC(=O)[C@@H]1[C@@H](c2ccccc2)NC(=O)N(Cc2ccccc2)[C@@H]1C
Potency [1]: inactive
Potency [2]: inactive
Potency [3]: inactive
Potency [4]: inactive
Potency [5]: inactive

COc1ccc2c(c1)O[C@@H](c1ccc3c(c1)OCO3)[C@H](OC(=O)Nc1ccc(OC(F)F)cc1)C2=O
Potency [1]: inactive
Potency [2]: inactive
Potency [3]: inactive
Potency [4]: inactive
Potency [5]: inactive

CCN1C(=O)[C@@H]2[C@H]3[C@H](O)[C@H](O)CC(=NO[C@H](C)CN4CCCc5nc(C)c(C)cc54)[C@@H]3CC[C@H]2C1=O
Potency [1]: inactive
Potency [2]: inactive
Potency [3]: inactive
Potency [4]: inactive
Potency [5]: inactive

CCOC(=O)CN1C(=O)NC(c2cccs2)C(C(=O)OC)=C1C (stereo not given)
Potency [1]: inactive
Potency [2]: inactive
Potency [3]: inactive
Potency [4]: inactive
Potency [5]: inactive

CC12C=C(C=Cc3ccc(Br)cc3)C(C)(C1)C(c1ccc(Br)cc1)CC2=O (stereo not given)
Potency [1]: 1.5 µM (active)
Potency [2]: 1.69 µM (active)
Potency [3]: 1.69 µM (active)
Potency [4]: 1.69 µM (active)
Potency [5]: inactive

CC(=O)C1=C(C)N(CC#C[Si](C)(C)C)C(=O)N(C(C)=O)C1c1ccccc1 (stereo not given)
Potency [1]: inactive
Potency [2]: inactive
Potency [3]: inactive
Potency [4]: inactive
Potency [5]: inactive

CCCC[C@@H]1CN2[C@@H](CC[C@H](C)[C@@H]2c2ccc(Br)cc2)C(=O)O1
Potency [1]: inactive
Potency [2]: inactive
Potency [3]: inactive
Potency [4]: inactive
Potency [5]: inactive

CC1(OC(=O)CCc2ccccc2)C(=O)C=C2C=C(c3ccc(C#N)cc3)N(C(CO)CO)C=C2C1=O (stereo not given)
activity, negative = inhibition [1]: -1.45% [at 1.12 µM]
Potency [2]: inactive
Potency [3]: inactive
Potency [4]: inactive
Potency [5]: inactive

Cc1cc2c(nc1C)CCCN2CC(O)CN1CCN(C)CC1 (stereo not given)
Potency [1]: inactive
Potency [2]: inactive
Potency [3]: inactive
Potency [4]: inactive
Potency [5]: inactive

COC[C@@H](O)[C@H]1OCc2ccccc2[C@H]1C=Cc1ccccc1
Potency [1]: inactive
Potency [2]: inactive
Potency [3]: inactive
Potency [4]: inactive
Potency [5]: inactive

C=C[C@H](C)[C@](C)(O)c1ccccc1
Potency [1]: inactive
Potency [2]: inactive
Potency [3]: inactive
Potency [4]: inactive
Potency [5]: inactive

CC1=CC[C@@H](C)O[C@@]2(C1)C(=O)Nc1ccccc12
Potency [1]: inactive
Potency [2]: inactive
Potency [3]: inactive
Potency [4]: inactive
Potency [5]: inactive

COC(=O)C1=C(C)N(CC#C[Si](C)(C)C)C(=O)N(C(C)=O)C1c1ccccc1 (stereo not given)
Potency [1]: inactive
Potency [2]: inactive
Potency [3]: inactive
Potency [4]: inactive
Potency [5]: inactive

CC(=O)C1=C(C)N(Cc2ccccc2)C(=O)NC1c1cccc(F)c1 (stereo not given)
Potency [1]: inactive
Potency [2]: inactive
Potency [3]: inactive
Potency [4]: inactive
Potency [5]: inactive

COC(=O)C1=C[C@@H]([C@@H](C)[C@H](OC)c2ccccc2Br)[C@@H]2OCC[C@H]12
Potency [1]: inactive
Potency [2]: inactive
Potency [3]: inactive
Potency [4]: inactive
Potency [5]: inactive

CCN1C(=O)N(C)C(c2ccccc2)C(C(=O)OC)=C1C (stereo not given)
Potency [1]: inactive
Potency [2]: inactive
Potency [3]: inactive
Potency [4]: inactive
Potency [5]: inactive

C=CCOC(=O)N[C@@H](Cc1ccccc1)C(C(=O)OC)=C(C)NCc1ccccc1
Potency [1]: inactive
Potency [2]: inactive
Potency [3]: inactive
Potency [4]: inactive
Potency [5]: inactive

CCCCc1cc2c(cn1)=C(OC(=O)C1CCCC1)C(C)(OC(=O)CC)C(=O)C=2 (stereo not given)
activity, negative = inhibition [1]: 0.367% [at 1.12 µM]
Potency [2]: 1.9 µM (active)
Potency [3]: 1.51 µM (active) and 1.69 µM (active)
Potency [4]: inactive
Potency [5]: inactive

CCCCc1nc2c(c3c1C[C@H](C)OC3)CN(C(=O)c1ccco1)CC2
activity, negative = inhibition [1]: -0.515% [at 1.12 µM]
Potency [2]: inactive
Potency [3]: inactive
Potency [4]: inactive
Potency [5]: inactive

COCC=CC1=CC2=CC(=O)C(C)(OC(=O)c3cnc4ccccc4n3)C(=O)C2=CN1Cc1ccc(OC)cc1 (stereo not given)
Potency [1]: inactive
Potency [2]: inactive
Potency [3]: inactive
Potency [4]: inactive
Potency [5]: inactive

COc1ccc2c(c1)O[C@H](c1ccc3c(c1)OCO3)[C@@H](OC(=O)NCCOc1ccccc1)C2=O
Potency [1]: inactive
Potency [2]: inactive
Potency [3]: inactive
Potency [4]: inactive
Potency [5]: inactive

COc1ccc(O[C@H]2C=C[C@@H](c3ccccc3)O[C@H]2CON=C2[C@H]3CCn4c(=O)n(-c5ccccc5)c(=O)n4[C@@H]3[C@H](O)[C@@H]3O[C@H]23)cc1
Potency [1]: inactive
Potency [2]: inactive
Potency [3]: inactive
Potency [4]: inactive
Potency [5]: inactive
